Test [1] in a line: NCI Yeast Anticancer Drug Screen. Data for the mlh1 rad18 strain (AID 175). As to conditions: S. cerevisiae mlh1 rad18 strain growth inhibition; at 50.0 µM; stronger effect = higher value. In outline: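 Cells of a genetically altered yeast strain, deficient in DNA damage repair, were treated with compound. Their growth was then compared with that of vehicle-treated cultures to give inhibition.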

A short description of test [2]: NCI Yeast Anticancer Drug Screen. Data for the mec2-1 strain (AID 157). As to conditions: S. cerevisiae mec2-1 strain, at 50.0 µM, stronger effect = higher value. In outline:
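Growth inhibition is read against vehicle-treated controls after compound exposure of the mec2-1 yeast strain, which is defective in DNA damage repair or cell cycle control.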

A short description of test [3]: NCI Yeast Anticancer Drug Screen. Data for the sgs1 mgt1 strain (AID 161).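 Note: 0% = growth of cultures given vehicle only.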 As to conditions: S. cerevisiae sgs1 mgt1 strain, at 50.0 µM, stronger effect = higher value. The procedure, abridged:
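Growth of a repair-deficient yeast mutant was monitored after compound treatment and expressed as inhibition relative to vehicle-treated cultures.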

A short description of test [4]: NCI Yeast Anticancer Drug Screen. Data for the cln2 rad14 strain (AID 165).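 Note: 0% = growth equal to vehicle treated cultures.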 The conditions noted are these: S. cerevisiae cln2 rad14 strain, at 50.0 µM, stronger effect = higher value. The procedure, abridged:
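Growth inhibition, relative to vehicle-treated controls, is the read-out. The test organism is a yeast strain with defined genetic alterations, cln2 rad14.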

Test [5] is described as follows: NCI Yeast Anticancer Drug Screen. Data for the bub3 strain (AID 167). The conditions noted are these: S. cerevisiae bub3 mutant strain, at 50.0 µM, stronger effect = higher value. The procedure, abridged: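 Whole-cell yeast assay. The mutant strain was incubated with compounds, and growth inhibition was determined by comparison with vehicle-treated cells.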

Molecules are shown by their SMILES. Compounds without any hit were thinned out: in the full panel of roughly 79,000, 15% have a hit. A number with no mark means an inactive call. Calls of active or inactive are those of the source. Cut-off read from the data, not from the text of the source: active = growth inhibition above about 70%; inactive = the rest.

We go through six compounds from PubChem BioAssay (NCI).

As to `O=C(O)C(O)C(O)C(OC1OC(CO)C(O)C(O)C1O)C(O)CO.O=C(O)C(O)C(O)C(OC1OC(CO)C(O)C(O)C1O)C(O)CO.[NH-]C1CCCCC1[NH-].[Pt+2]` (stereo unspecified), in test [1], the growth inhibition was -63.5%.
With `CCOc1ccc(N2C(=O)C3C4c5ccccc5C(c5ccccc54)C3C2=O)cc1` (stereo unspecified), the growth inhibition in test [2] is 6.45%; in test [1] it was 29%.
On to `CCCCCCCCCCCCCCCCOc1ccc(C(=O)NN)cc1N`, for which the growth inhibition in test [1] is -14.6%.
For the compound `CCn1c(C)[n+](CC)c2ccc(C(F)(F)F)cc21`, the values for the growth inhibition in test [2] and in test [1] were -10.7% and 14.9%, respectively.
As for `C/C(O)=C/c1nc2sc(C)c(C)c2c(=O)s1`, the growth inhibition was 9.85% in test [3], 5.5% in test [4], 15.2% in test [5] and -16.5% in test [1].
As to `[Br][Sn]([CH2][Sn]([Br])([c]1ccccc1)[c]1ccccc1)([c]1ccccc1)[c]1ccccc1`, in test [1], the growth inhibition was 81.8% (active).
